Out of some 12,000 compounds screened, about 45 (0.4%) were called active. No stated cut-off is given here; in the data, active means inhibition mostly above about 83% (no sharp cut-off); inactive means mostly below about 52%. Many of the other results were omitted from the sample, so actives are more common in it than they were.
Tests used:
[1] = BmaI1 acyl-homoserine lactone synthase inhibition – biochemical, fluorescence intensity, with counterscreen (AID 720554); details: BmaI1 enzyme assay, measured here: counterscreen fluorescence % control, concentration not given here
[2] = tested on: acyl-homoserine lactone synthase BmaI1 (Burkholderia mallei ATCC 23344); test: as above; details: BmaI1 enzyme assay, stronger effect = higher value, concentration not given here

| SMILES | inhibition [1] [%] | inhibition [2] |
| --- | --- | --- |
| Cc1csc(SCC(=O)c2ccc(S(=O)(=O)N3CCCCC3)cc2)n1 | 21.5 | 58.5% (inactive) |
| CNC(=O)NC(=O)C(C)N1CCc2ccccc2C1 (stereo not drawn) | -2.5 | 2.5% (inactive) |
| O=C(CN1CCN(S(=O)(=O)Cc2ccccc2)CC1)Nc1ccc2[nH]c(=O)[nH]c2c1 | 15.5 | 35.5% (inactive) |
| O=S(=O)(NNC1=NCCCCC1)c1ccccc1 | 28.5 | 63.5% (inactive) |
| CCN(C(=O)Cn1ncc(Cl)c(Cl)c1=O)C1CCS(=O)(=O)C1 (stereo not drawn) | 6 | 12% (inactive) |
| Cc1cccc(OCc2nnc3n2-c2ccccc2SC3)c1 | -6.5 | -1.5% (inactive) |
| CCn1c(CCC(=O)N2CCN(c3ccccn3)CC2)nc2cc(S(N)(=O)=O)ccc21 | -0.5 | 98% (active) |
| CN1/C(=C\C=N\NC(=O)c2cccnc2)C(C)(C)c2ccccc21 | 7 | 43% (inactive) |
| CC(OC(=O)c1ccc(NS(=O)(=O)c2cccs2)cc1)c1nc2scc(-c3cccs3)c2c(=O)[nH]1 (stereo not drawn) | 8.5 | 15.5% (inactive) |
| COc1ccccc1NC(=O)c1ccc(NC(=O)COC(=O)C2CCCO2)cc1 (stereo not drawn) | -4.5 | -1.5% (inactive) |
| Cc1ccccc1CSCc1nc(N)nc(Nc2ccccc2C)n1 | 4 | 7% (inactive) |
| O=Nc1c(O)[nH]c2c(C(F)(F)F)cccc12 | 11 | 13% (inactive) |
| CN1/C(=C\C=N\NC(N)=S)C(C)(C)c2ccccc21 | 29 | 85% (active) |
| Nn1c(NNC(=O)c2ccccc2)nnc(-c2cccs2)c1=O | 11.5 | 92% (active) |
| COc1cccc(Nc2nnc(SCC(=O)c3cc(C)n(C)c3C)s2)c1 | 9 | 20% (inactive) |
| COC(=O)COc1ccc2ccc(=O)oc2c1 | -9.5 | -8% (inactive) |
| COC(=O)Cc1c(C(=O)OC)sc(N)c1C#N | 0.5 | 5.5% (inactive) |
| CCN(CC)c1ccc(N=CN2CCOCC2)cc1 | -31 | 53% (inactive) |
| CC(Sc1nnc(-c2ccccc2)o1)C(=O)N(C)c1ccccc1 (stereo not drawn) | 9 | 7% (inactive) |
| COc1ccc(COc2ncnc3ccccc23)cc1F | 1 | 19.5% (inactive) |

| SMILES | inhibition [1] [%] | inhibition [2] |
| --- | --- | --- |
| CCCn1c(CCC(=O)N(C)c2ccccc2)nc2cc(S(=O)(=O)N3CCCC3)ccc21 | -2.5 | 37% (inactive) |
| Oc1c(C(c2cccnc2)N2CCCCC2)ccc2cccnc12 (stereo not drawn) | -53.5 | -20.5% (inactive) |
| Cn1c(Cc2nnc3n2-c2ccccc2SC3)nc2ccccc21 | -1 | 28.5% (inactive) |
| Cc1ccc(C2=NN(C(=O)CSc3ccc4c(c3)OCCO4)C(c3ccco3)C2)cc1 (stereo not drawn) | 0 | 7.5% (inactive) |
| Cc1cc(=O)[nH]c(NNC(=S)Nc2ccc(S(=O)(=O)N3CCOCC3)cc2)n1 | 10 | 72% (inactive) |
| CC(=O)Nc1ccc(/C=N/n2cc(-c3ccccc3)[nH]c2=S)cc1 | 13.5 | 90% (active) |
| Cc1csc(=O)n1CN1CCN(C(=O)C2COc3ccccc3O2)CC1 (stereo not drawn) | 7.5 | 17.5% (inactive) |
| O=C(c1cc(-c2ccccc2)nn1-c1ccccc1)N(C1CC1)C1CCS(=O)(=O)C1 (stereo not drawn) | 2 | 7% (inactive) |
| FC(F)Oc1ccc(NC(=S)NC2CCCC2)cc1 | -10.5 | -12.5% (inactive) |
| Cn1c(N)c(C(=O)CSc2nc3sc4c(c3c(=O)n2Cc2ccco2)CCCC4)c(=O)[nH]c1=O | 5 | 12.5% (inactive) |
| COC(=O)C1=C(C)NC(C)=C(C(=O)OC)C1C(=O)OCC(=O)Nc1cccc2nsnc12 | -2 | -15% (inactive) |
| CCCCn1ccnc1C(=O)c1ccc(S(=O)(=O)N2CCCC2)cc1 | 1 | 8% (inactive) |
| CCN(CC)C(=S)SCc1ncc(-c2ccccc2)o1 | 3.5 | 13% (inactive) |
| CC1=C(C(=O)O)N2C(=O)[C@@H](NC(=O)[C@H](N)c3ccccc3)[C@H]2SC1 | 7.5 | -7% (inactive) |
| O=C1Cc2ccccc2C(=O)N1 | 7 | 99.5% (active) |
| CN(C)C(CNC(=O)c1ccc2ncsc2c1)c1cccs1 (stereo not drawn) | 13 | 18% (inactive) |
| S=c1[nH]c(-c2ccccc2)cn1/N=C/c1ccc2c(c1)OCCO2 | 41.5 | 94% (inactive) |
| CC1Sc2ccc(C(=O)Oc3ccc4c(c3)OCO4)cc2NC1=O (stereo not drawn) | 2 | 35.5% (inactive) |
| CCOC(=O)C1CCN(Cn2c(=S)oc3ccc(S(=O)(=O)CC)cc32)CC1 | -4 | 5% (inactive) |
| O=C1N=c2ccccc2=C1c1sc(N2CCCCC2)nc1O | 8.5 | 91.5% (active) |

| SMILES | inhibition [1] [%] | inhibition [2] |
| --- | --- | --- |
| CC(C)CNCC(=O)Nc1ccc(S(N)(=O)=O)cc1 | -1.5 | 6.5% (inactive) |
| Cc1cc(O)c(CN2CC=C(c3ccccc3)CC2)cc1C(C)C | -16 | -85.5% (active) |
| Cn1c(=S)[nH]c2ccccc21 | 5 | 51.5% (inactive) |
| Cc1noc(C)c1COc1ccc(C(=O)OCC(N)=O)cc1 | 3 | 14% (inactive) |
| CCOC(=O)c1c(N)sn(-c2ccccc2)c1=S | 14.5 | 17% (inactive) |
| CN(CC(=O)Nc1ccc(Cl)cc1)C(=O)c1ccc(OC(F)F)cc1 | 17 | 13% (inactive) |
| CCOc1ccc(O)c(C=NC2CCCC2)c1 | 2.5 | 2.5% (inactive) |
| COc1ccc2c(Cl)c(-c3nnc4n3CCC4)sc2c1 | -3.5 | 6.5% (inactive) |
| CC(C)NC(=S)NNc1ncc(C(F)(F)F)cc1Cl | 8 | 89% (active) |
| Cn1c(-c2ccco2)n[nH]c1=S | 80 | 96.5% (inactive) |
| Cc1ccc(NNC(=S)NCC2CCCO2)c(C)c1 (stereo not drawn) | 6.5 | 10% (inactive) |
| COC(=O)COc1cc(NO)ccc1N=O | 4.5 | 88.5% (active) |
| Cc1ccc(Cl)cc1N1CCN(Cn2sc3ccccc3c2=O)CC1 | 8.5 | 77% (inactive) |
| CC1Cc2ccccc2N1CC(=O)NCc1ccc2c(c1)OCO2 (stereo not drawn) | -28 | 48% (inactive) |
| Cc1ccc(C(=O)NCCN2C(=O)S/C(=C\c3ccc(F)cc3)C2=O)cc1NC(=O)c1ccco1 | -9.5 | 6.5% (inactive) |
| Cc1cc(C)nc(SCC(=O)OCCN2C(=O)c3ccccc3C2=O)n1 | 9.5 | 18% (inactive) |
| Nc1nc(N)c2nc(-c3ccccc3)c(N)nc2n1 | 21 | 5% (inactive) |
| FC(F)(F)c1nc(NNC(=S)NCC2CCCO2)c2ccccc2n1 (stereo not drawn) | 25 | 100% (active) |
| O=C(CN1C(=O)c2ccccc2S1(=O)=O)N1N=C(c2ccc(Cl)cc2)CC1c1ccco1 (stereo not drawn) | 10.5 | 15% (inactive) |

Source: PubChem BioAssay AID720554 (ICCB-Longwood Screening Facility, Harvard Medical School, 2013)
